Holding throughout (experiment): DAPPL (digital affinity profiling via proximity ligation, sequencing); 10 mM Tris-HCl pH 7.5, 50 mM NaCl, 1 mM DTT, 4% glycerol, room temperature, 30 min; GST-TFs on glutathione beads, 16-mer random dsDNA library, 0.1% formaldehyde crosslink after washing; high values mean tight binding
The target in one experiment is T1, FEV (Homo sapiens, UniProt Q99581 1-238).
T1 sequence: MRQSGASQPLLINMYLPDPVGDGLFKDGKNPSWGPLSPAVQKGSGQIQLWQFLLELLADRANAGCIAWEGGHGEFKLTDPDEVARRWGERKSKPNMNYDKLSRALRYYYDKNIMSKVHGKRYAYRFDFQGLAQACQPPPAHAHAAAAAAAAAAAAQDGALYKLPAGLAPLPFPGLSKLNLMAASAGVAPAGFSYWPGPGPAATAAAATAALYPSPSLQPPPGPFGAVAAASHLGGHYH
As to conditions: protein: recombinant; tags: N-terminal GST; dsDNA, one strand shown. The method in brief: (§1)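 Beads coated with glutathione captured GST-fused human transcription factors that had been expressed in yeast, and the factors were then given DNA barcodes and pooled with a tag-only sample. The pools were incubated with 200 nmole of a random double-stranded 16-mer DNA library in Tris/NaCl/DTT/glycerol buffer for 30 min at room temperature, washed, crosslinked with 0.1% formaldehyde and proximity-ligated with BsaI/T4 ligase at 37 °C for 1 h. PCR amplification and Illumina NextSeq500 sequencing came last. Binding signal is each hexamer's read frequency for a factor divided by its frequency for the tag-only sample.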

A further experiment has as its target ETV5 (Homo sapiens, UniProt P41161 1-510). As to conditions: protein: recombinant; tags: N-terminal GST; dsDNA, one strand shown. The method in brief: as §1
A further experiment concerns the target HSF1 (Homo sapiens, UniProt Q00613 1-529). As to conditions: protein: recombinant; tags: N-terminal GST; chain copies: 3; dsDNA, one strand shown. The method in brief:
as §1

The next experiment addresses T2, SPIC (Homo sapiens, UniProt Q8N5J4 1-248).
T2 sequence: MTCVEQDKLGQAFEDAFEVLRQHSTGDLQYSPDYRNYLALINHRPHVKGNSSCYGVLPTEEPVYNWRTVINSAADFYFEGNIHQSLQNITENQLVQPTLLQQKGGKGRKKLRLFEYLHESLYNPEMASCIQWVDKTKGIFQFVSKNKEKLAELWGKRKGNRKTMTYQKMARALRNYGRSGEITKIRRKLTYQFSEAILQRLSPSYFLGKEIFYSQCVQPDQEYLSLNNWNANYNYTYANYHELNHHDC
As to conditions: protein: recombinant; tags: N-terminal GST; dsDNA, one strand shown. The method in brief: as §1

For the next experiment, the target named is ELF4 (Homo sapiens, UniProt Q99607 1-663). The following applies: protein: recombinant; tags: N-terminal GST; dsDNA, one strand shown. The method in brief:
as §1

For the next experiment, the target named is T3, ELK4 (Homo sapiens, UniProt P28324-2 1-405).
T3 sequence: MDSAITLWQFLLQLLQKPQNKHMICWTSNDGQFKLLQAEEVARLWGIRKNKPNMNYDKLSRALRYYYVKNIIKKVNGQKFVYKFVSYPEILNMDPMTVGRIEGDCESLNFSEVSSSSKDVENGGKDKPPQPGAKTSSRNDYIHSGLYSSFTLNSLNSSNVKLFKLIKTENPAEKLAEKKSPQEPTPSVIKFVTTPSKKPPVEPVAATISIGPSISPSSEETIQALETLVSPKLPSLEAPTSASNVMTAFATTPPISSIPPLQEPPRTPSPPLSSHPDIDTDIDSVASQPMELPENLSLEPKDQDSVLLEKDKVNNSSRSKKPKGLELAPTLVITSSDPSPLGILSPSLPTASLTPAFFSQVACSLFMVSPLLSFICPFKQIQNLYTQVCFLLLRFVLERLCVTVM
As to conditions: protein: recombinant; tags: N-terminal GST; dsDNA, one strand shown. The method in brief: as §1

For a further experiment, the target named is T4, ETV2 (Homo sapiens, UniProt O00321 1-342).
T4 sequence: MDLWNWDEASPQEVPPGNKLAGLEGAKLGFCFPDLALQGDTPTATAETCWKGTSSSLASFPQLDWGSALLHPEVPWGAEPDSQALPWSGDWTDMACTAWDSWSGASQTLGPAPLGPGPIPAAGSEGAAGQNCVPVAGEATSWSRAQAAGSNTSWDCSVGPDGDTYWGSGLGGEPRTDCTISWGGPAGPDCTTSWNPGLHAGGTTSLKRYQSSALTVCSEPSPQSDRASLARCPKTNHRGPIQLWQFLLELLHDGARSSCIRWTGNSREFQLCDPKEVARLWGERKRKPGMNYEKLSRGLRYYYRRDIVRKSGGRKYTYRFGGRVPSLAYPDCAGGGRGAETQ
The following applies: protein: recombinant; tags: N-terminal GST; dsDNA, one strand shown. The method in brief:
as §1

For a further experiment, the target named is T5, ELF3 (Homo sapiens, UniProt P78545 1-371).
T5 sequence: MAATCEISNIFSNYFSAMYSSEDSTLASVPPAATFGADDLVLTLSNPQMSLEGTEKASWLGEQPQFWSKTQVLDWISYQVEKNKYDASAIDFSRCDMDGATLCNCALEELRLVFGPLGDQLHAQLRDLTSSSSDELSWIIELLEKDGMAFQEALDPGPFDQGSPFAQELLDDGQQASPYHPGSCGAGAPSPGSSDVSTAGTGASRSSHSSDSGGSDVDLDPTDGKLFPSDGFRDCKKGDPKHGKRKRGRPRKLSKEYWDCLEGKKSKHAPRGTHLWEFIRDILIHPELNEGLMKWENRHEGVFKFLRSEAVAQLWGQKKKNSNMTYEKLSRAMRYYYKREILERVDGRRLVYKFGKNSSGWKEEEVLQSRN
As to conditions: protein: recombinant; tags: N-terminal GST; dsDNA, one strand shown. In outline: as §1

Another experiment deals with CRX (Homo sapiens, UniProt O43186 1-299). The following applies: protein: recombinant; tags: N-terminal GST; dsDNA, one strand shown. In outline:
as §1

A further experiment addresses ETV1 (Homo sapiens, UniProt P50549 1-477). As to conditions: protein: recombinant; tags: N-terminal GST; dsDNA, one strand shown. In outline:
as §1

The next experiment addresses T6, ERF (Homo sapiens, UniProt P50548 1-548).
T6 sequence: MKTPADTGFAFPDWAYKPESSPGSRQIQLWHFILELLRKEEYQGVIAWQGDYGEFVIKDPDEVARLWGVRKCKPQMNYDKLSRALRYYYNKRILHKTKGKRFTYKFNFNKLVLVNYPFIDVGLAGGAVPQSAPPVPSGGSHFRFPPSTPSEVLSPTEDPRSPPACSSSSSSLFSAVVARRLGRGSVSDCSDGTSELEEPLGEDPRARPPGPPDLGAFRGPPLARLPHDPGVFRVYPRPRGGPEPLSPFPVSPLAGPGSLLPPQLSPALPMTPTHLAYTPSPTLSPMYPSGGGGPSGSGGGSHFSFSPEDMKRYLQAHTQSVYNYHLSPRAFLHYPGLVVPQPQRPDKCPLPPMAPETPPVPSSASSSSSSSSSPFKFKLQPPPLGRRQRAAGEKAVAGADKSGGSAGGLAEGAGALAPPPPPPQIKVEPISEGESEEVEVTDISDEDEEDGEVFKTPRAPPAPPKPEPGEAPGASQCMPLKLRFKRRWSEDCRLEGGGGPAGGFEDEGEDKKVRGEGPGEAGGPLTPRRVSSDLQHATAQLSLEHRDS
As to conditions: protein: recombinant; tags: N-terminal GST; dsDNA, one strand shown. The method in brief: as §1

The target in a further experiment is T7, ETV3L (Homo sapiens, UniProt Q6ZN32 1-361).
T7 sequence: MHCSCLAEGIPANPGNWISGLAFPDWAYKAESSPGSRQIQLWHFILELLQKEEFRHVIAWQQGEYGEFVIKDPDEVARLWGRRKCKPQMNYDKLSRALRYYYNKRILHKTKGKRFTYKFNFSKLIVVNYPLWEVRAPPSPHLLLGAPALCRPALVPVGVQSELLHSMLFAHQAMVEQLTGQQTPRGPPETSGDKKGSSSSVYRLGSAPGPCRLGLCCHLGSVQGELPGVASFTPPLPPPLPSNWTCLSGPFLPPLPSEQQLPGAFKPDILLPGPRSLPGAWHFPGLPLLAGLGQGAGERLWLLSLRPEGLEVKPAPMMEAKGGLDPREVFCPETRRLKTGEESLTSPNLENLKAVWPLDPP
As to conditions: protein: recombinant; tags: N-terminal GST; dsDNA, one strand shown. In outline:
as §1

In another experiment the target is T8, ETS2 (Homo sapiens, UniProt P15036 1-469).
T8 sequence: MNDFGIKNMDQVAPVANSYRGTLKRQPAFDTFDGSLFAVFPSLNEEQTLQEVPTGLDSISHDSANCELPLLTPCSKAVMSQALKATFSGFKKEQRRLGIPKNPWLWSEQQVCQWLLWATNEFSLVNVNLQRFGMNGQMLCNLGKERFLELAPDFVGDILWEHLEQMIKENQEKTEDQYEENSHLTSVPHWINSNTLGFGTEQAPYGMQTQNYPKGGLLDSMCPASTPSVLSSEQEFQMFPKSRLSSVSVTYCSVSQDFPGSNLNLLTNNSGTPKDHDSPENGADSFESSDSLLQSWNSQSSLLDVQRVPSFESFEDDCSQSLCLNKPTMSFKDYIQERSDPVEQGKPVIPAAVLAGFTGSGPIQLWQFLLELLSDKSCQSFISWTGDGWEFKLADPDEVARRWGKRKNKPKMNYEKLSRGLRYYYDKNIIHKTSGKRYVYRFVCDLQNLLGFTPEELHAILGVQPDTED
As to conditions: protein: recombinant; tags: N-terminal GST; dsDNA, one strand shown. In outline:
as §1

A further experiment has as its target T9, SPDEF (Homo sapiens, UniProt O95238 1-335).
T9 sequence: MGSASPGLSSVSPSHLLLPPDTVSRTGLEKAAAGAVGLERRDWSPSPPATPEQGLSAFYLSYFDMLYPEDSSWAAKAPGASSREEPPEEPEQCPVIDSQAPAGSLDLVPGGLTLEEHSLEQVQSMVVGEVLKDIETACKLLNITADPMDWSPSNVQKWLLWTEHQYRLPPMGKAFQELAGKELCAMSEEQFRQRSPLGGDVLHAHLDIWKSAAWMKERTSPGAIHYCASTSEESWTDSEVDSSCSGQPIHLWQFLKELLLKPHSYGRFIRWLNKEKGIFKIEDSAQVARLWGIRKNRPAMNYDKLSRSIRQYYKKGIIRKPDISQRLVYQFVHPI
As to conditions: protein: recombinant; tags: N-terminal GST; dsDNA, one strand shown. In outline:
as §1

In a further experiment the target is T10, ETV7 (Homo sapiens, UniProt Q9Y603 1-341).
T10 sequence: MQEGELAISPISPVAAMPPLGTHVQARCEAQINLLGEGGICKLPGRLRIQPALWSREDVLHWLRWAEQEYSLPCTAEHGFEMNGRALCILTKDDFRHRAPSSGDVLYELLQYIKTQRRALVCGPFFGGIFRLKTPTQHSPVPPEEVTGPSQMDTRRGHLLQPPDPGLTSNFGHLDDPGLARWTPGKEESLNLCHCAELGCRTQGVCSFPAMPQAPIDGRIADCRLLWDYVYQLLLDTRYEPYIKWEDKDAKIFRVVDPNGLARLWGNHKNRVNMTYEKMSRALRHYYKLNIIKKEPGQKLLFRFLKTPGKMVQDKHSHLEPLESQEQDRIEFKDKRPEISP
The following applies: protein: recombinant; tags: N-terminal GST; dsDNA, one strand shown. The method in brief: as §1

Another experiment concerns the target T11, ELF5 (Homo sapiens, UniProt Q9UKW6-2 1-255).
T11 sequence: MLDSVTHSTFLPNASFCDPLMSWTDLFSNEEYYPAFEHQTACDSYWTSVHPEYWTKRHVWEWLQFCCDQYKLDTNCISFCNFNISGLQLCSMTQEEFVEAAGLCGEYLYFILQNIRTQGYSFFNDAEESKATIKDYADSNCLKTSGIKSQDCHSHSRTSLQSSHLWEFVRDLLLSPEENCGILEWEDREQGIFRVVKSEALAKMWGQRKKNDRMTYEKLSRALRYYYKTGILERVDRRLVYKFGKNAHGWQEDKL
As to conditions: protein: recombinant; tags: N-terminal GST; dsDNA, one strand shown. In outline:
as §1

The next experiment has as its target T12, ETV3 (Homo sapiens, UniProt P41162-2 1-143).
T12 sequence: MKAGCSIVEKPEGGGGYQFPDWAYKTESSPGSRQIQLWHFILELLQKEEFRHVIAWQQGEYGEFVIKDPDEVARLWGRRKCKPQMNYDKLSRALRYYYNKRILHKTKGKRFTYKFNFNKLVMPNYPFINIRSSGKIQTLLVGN
As to conditions: protein: recombinant; tags: N-terminal GST; dsDNA, one strand shown. The method in brief:
as §1

For the next experiment, the target named is ETV6 (Homo sapiens, UniProt P41212 1-452). The following applies: protein: recombinant; tags: N-terminal GST; dsDNA, one strand shown. The method in brief:
as §1

ELF4, sequence (Q99607 whole entry): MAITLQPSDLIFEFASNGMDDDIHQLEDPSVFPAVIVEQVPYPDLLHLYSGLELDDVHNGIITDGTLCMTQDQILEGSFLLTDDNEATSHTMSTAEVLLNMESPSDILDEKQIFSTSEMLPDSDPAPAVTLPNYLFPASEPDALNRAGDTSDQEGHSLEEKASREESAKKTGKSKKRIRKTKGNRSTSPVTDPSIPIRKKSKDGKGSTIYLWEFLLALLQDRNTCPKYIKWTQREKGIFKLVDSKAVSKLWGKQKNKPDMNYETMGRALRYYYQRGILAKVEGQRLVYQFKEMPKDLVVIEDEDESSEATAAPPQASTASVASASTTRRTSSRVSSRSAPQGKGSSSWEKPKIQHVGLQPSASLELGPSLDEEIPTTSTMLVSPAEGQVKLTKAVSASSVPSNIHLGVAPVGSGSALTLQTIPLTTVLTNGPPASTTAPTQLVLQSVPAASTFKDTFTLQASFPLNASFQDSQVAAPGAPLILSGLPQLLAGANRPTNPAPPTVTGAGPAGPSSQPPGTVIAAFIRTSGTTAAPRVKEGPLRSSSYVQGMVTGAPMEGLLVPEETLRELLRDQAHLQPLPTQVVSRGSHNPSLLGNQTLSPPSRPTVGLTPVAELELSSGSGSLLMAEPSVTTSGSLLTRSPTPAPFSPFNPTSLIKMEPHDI
ETV6, sequence (P41212 whole entry): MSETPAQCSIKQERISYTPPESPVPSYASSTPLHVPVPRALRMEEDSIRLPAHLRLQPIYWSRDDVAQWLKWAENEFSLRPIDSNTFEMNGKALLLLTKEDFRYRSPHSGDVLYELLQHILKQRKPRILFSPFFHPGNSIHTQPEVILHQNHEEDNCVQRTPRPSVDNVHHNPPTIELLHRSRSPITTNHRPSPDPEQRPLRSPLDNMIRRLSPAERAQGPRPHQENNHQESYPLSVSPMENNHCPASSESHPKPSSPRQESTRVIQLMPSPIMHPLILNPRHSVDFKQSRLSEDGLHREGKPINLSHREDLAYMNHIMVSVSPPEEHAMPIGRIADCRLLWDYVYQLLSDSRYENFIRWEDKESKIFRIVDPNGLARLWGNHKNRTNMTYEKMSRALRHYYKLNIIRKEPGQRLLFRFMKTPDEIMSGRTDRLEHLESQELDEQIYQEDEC
ETV5, sequence (P41161 whole entry): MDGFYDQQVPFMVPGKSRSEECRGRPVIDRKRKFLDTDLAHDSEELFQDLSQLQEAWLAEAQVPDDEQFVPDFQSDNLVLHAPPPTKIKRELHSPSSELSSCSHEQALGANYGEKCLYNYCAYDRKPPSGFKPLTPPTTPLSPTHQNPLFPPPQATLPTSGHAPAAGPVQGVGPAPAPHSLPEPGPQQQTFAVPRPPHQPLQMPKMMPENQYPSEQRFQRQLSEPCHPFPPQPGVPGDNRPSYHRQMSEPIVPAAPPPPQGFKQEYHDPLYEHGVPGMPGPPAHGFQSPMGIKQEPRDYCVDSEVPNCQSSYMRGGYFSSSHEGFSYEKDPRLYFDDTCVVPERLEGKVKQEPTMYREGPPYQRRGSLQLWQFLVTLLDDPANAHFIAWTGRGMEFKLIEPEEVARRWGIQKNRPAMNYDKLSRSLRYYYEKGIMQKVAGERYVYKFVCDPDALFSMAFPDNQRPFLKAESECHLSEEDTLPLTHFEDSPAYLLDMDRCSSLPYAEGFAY
CRX, sequence (O43186 whole entry): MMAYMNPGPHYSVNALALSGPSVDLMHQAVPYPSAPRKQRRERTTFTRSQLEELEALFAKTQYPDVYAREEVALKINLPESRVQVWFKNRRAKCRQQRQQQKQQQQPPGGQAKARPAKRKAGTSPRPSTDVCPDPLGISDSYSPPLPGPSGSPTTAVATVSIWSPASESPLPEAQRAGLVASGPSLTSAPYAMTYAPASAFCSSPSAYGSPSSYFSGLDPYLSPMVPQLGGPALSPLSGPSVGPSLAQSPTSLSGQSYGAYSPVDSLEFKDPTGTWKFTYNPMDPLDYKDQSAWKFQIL
ETV1, sequence (P50549 whole entry): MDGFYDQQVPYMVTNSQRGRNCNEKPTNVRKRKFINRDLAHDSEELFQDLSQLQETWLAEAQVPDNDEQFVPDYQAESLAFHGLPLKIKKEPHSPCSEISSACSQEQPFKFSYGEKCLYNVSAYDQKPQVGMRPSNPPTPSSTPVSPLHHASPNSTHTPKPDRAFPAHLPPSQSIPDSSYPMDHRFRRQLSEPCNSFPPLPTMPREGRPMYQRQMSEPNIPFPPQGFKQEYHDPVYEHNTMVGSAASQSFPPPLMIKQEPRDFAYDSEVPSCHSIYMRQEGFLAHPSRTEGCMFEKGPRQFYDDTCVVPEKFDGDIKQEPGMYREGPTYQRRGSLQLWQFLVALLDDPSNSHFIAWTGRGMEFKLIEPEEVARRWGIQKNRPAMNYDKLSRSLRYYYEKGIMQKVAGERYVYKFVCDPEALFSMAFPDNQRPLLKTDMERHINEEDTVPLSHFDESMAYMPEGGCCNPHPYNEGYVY
HSF1, sequence (Q00613 whole entry): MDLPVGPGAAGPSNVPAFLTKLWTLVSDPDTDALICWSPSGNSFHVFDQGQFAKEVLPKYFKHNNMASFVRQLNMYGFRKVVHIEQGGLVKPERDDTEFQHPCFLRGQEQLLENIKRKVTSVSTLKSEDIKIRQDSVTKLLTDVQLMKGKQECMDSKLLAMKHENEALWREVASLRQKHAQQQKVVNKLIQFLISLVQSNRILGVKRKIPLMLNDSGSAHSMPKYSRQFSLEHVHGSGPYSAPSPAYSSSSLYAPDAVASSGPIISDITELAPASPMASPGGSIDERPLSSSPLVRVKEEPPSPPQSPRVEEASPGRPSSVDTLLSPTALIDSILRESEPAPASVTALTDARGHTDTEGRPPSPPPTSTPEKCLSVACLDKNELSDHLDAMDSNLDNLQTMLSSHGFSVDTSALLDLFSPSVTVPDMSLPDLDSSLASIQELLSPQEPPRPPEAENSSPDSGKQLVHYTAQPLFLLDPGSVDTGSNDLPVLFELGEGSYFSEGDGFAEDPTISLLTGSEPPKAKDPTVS

GTAAAT: the binding signal is 1.09 fold enrichment (6-mer frequency, TF over GST control) with FEV; 1.13 fold enrichment (6-mer frequency, TF over GST control) in the experiment with ETV5; 1.22 fold enrichment (6-mer frequency, TF over GST control) in the experiment with HSF1; 1.09 fold enrichment (6-mer frequency, TF over GST control) with SPIC; 1.14 fold enrichment (6-mer frequency, TF over GST control) with ELF4; 1.14 fold enrichment (6-mer frequency, TF over GST control) in the experiment with ELK4. For the same sequence, the binding signal in the experiment with ETV2 is 1.06 fold enrichment (6-mer frequency, TF over GST control); with ELF3, 1.25 fold enrichment (6-mer frequency, TF over GST control); in the experiment with CRX, 1.32 fold enrichment (6-mer frequency, TF over GST control); with ETV1, 1.07 fold enrichment (6-mer frequency, TF over GST control); with ERF, 1.18 fold enrichment (6-mer frequency, TF over GST control); with ETV3L, 1.23 fold enrichment (6-mer frequency, TF over GST control). The binding signal in the experiment with ETS2 was 1.18 fold enrichment (6-mer frequency, TF over GST control); with SPDEF, 1.13 fold enrichment (6-mer frequency, TF over GST control); with ETV7, 1.2 fold enrichment (6-mer frequency, TF over GST control); with ELF5 it was 1.12 fold enrichment (6-mer frequency, TF over GST control); with ETV3 it was 1.13 fold enrichment (6-mer frequency, TF over GST control); with ETV6, 1.18 fold enrichment (6-mer frequency, TF over GST control).
